Consider 47 compounds from PubChem BioAssay AID504332 (National Center for Advancing Translational Sciences (NCATS), 2011).

Structures are written as SMILES. About 31,000 (8.9%) of roughly 350,000 compounds were called active. About 15% were inconclusive and are not listed. Only a selection was taken, and actives are over-represented in it overall. A number with no mark means an inactive call. Calls come from the whole dose curve; as a rule, active = well fitted inhibition curve with a large enough effect; inconclusive = small, poorly fitted or top-dose-only effect; inactive = no such curve, though single readings can be large or run the other way.
% is set by controls: 0 for no effect and ±100 for the full control effect; potency is the fitted concentration of half-maximal effect.

The target of the test is Histone-lysine N-methyltransferase EHMT2 (Homo sapiens) (UniProt Q96KQ7). Nature of the test: qHTS Assay for Inhibitors of Histone Lysine Methyltransferase G9a. Note: nearly all actives have a fitted effect of over 75% in size. The conditions noted are these: G9a H3K9 monomethylation, AlphaScreen, 2 h; series mostly up to 59 µM; activity, negative = inhibition: at the top concentration. A digest of the protocol: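 Readings reflect AlphaScreen signal from monomethyl-H3K9 antibody detection. HMT at 20 nM; substrate b-H3K9 500 nM; cofactor SAM 20 uM; 2 h RT reaction; compounds tested as titrations in qHTS with 15 min preincubation.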
Sequence of Histone-lysine N-methyltransferase EHMT2 (Homo sapiens) (Q96KQ7 913-1193 limits assumed): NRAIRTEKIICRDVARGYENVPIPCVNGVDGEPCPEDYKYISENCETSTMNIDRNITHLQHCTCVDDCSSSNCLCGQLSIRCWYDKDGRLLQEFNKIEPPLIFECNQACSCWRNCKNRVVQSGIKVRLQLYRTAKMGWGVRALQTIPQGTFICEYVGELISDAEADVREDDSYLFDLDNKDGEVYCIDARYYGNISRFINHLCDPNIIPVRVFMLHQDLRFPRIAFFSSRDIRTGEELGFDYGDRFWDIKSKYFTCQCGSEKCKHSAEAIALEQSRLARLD
Regarding `COc1ccc(CNC(=O)c2ccc(NS(=O)(=O)c3ccc4[nH]c(=O)[nH]c4c3)cc2)cc1OC`, the activity, negative = inhibition is 19.8% [at 12.7 µM].

For the compound `O=C1c2cccc3cccc(c23)C(=O)N1c1cccc(O)c1`, the “activity, negative = inhibition” value was 21.1% [at 2.33 µM]. Regarding `COc1ccc(C=C(C#N)C#N)c(CSc2ccccn2)c1`, the “activity, negative = inhibition” value is 1.76% [at 102 µM]. For `CCOc1ccc(S(=O)(=O)NCCC(=O)NCC(C)(C)N2CCOCC2)cc1`, the “activity, negative = inhibition” value is 14% [at 0.501 µM]. With `O=C(c1cn(-c2ccccc2)nc1-c1cc2ccccc2oc1=O)N1CCOCC1`, the “activity, negative = inhibition” value is 18.3%.

Regarding `CC(C)c1cc(C(=O)O)on1`, the “activity, negative = inhibition” value is 7.05%. As for `O=C(CSCc1cnn(-c2ccccc2)c1-n1cccc1)NCc1ccccc1Br`, the “activity, negative = inhibition” value is -6.39%. For the compound `O=C(CCn1ccc2cc(S(=O)(=O)N3CCCC3)ccc21)NCc1cccc(Cl)c1`, the “activity, negative = inhibition” value was -5.24%. On to `COc1ccc(S(=O)(=O)N2CCOC23CCN(S(=O)(=O)c2ccc([N+](=O)[O-])cc2)CC3)cc1`, for which the activity, negative = inhibition is -2.42% [at 0.501 µM]. Regarding `COc1ccccc1-c1cc(C(=O)N2CCCCC2)no1`, the “activity, negative = inhibition” value is 9.56% [at 102 µM].

With `CCc1cccc(NC(=O)CSc2nccn2C)c1`, the “activity, negative = inhibition” value is -3.93%. For `C/C(N)=C(/C#N)C(=O)COC(=O)C1=NN(c2ccccc2)C(=O)CC1`, the “activity, negative = inhibition” value is 10.9% [at 102 µM]. With `COc1ccc(C2=NN(C(=O)CSc3nc(=O)n4ccc(C)cc4n3)C(c3ccc(C)cc3)C2)cc1` (configuration not stated), the “activity, negative = inhibition” value was 4.89% [at 2.33 µM].

Turning to `O=C(CNS(=O)(=O)c1ccccc1)N1CCN(C(=O)c2ccco2)CC1`, the “activity, negative = inhibition” value is -0.876%. Consider `Cc1ccc2nc(NC(=O)CSc3nc(=O)n(CCCN(C)C)c4c3CCC4)sc2c1`, for which the Potency is 39.8 µM (active). Consider `O=C(CSc1ccc(-c2ccccc2)nn1)NCC1CCCO1` (configuration not stated), for which the Potency is 44.7 µM (active). With `CC1=C(C(=O)OCc2ccccc2)C(c2ccco2)n2ncnc2N1` (configuration not stated), the activity, negative = inhibition is -34% [at 102 µM].

As to `CCN(C(=O)CSc1ncn[nH]1)c1cccc2ccccc12`, the Potency is 22.4 µM (active). For `CCOC(=O)C(=O)C1C(=O)Nc2ccccc21` (configuration not stated), the activity, negative = inhibition is -47.2% [at 2.33 µM]. On the same count and under the same terms, the result for `COc1ccc(C)cc1NC(=O)C(=O)NCCc1sc(-c2cccc(C)c2)nc1C` reads 13.1%.

On to `CC(=O)NC(CC(=O)Nc1cccc(S(=O)(=O)N2CCCC2)c1)c1ccccc1` (configuration not stated), for which the “activity, negative = inhibition” value was 1.42% [at 102 µM]. For the compound `Cc1nc(C)c(C(=O)Nc2cccc(C)c2C)o1`, the Potency is 44.7 µM (active).

For `COc1ccc(/C=C/C(=O)c2ccc(NS(=O)(=O)c3ccc(C)cc3)cc2)cc1O`, the “activity, negative = inhibition” value was -14.7%. On to `O=C(NC1(C(F)(F)F)N=C(c2ccccc2)N(C2CCCCC2)C1=O)c1ccccc1F` (configuration not stated), for which the “activity, negative = inhibition” value is -8.07%.

Regarding `O=C(CC1C(=O)NCCN1CC(c1ccccc1)c1ccccc1)NCCc1cn[nH]c1` (configuration not stated), the Potency is 44.7 µM (active). As to `O=C(COc1ccccc1)N1CCc2ccccc2C1`, the “activity, negative = inhibition” value was -42.6% [at 102 µM]. On the same count and under the same terms, next, `CC(=O)N1c2ccc(S(=O)(=O)N3CCCC(C(=O)Nc4cccc(F)c4)C3)cc2CC1C` (configuration not stated): -7.59% [at 12.7 µM]. With `CC1CCCN(C(=O)CN2C(=O)c3ccccc3S2(=O)=O)C1` (configuration not stated), the “activity, negative = inhibition” value was 6.05% [at 2.33 µM].

Regarding `CC(C)(C)OC(=O)N/N=C/c1cn(-c2ccccc2)nc1-c1cccnc1`, the activity, negative = inhibition was 3.66% [at 102 µM]. Consider `Cc1ccc(S(=O)(=O)N2CCCCC2)cc1NC(=O)[C@@H]1CCCN1C(=O)c1cccs1`, for which the activity, negative = inhibition was -7.65% [at 12.7 µM]. Turning to `Cc1ccc(S(=O)(=O)N(CCCN(C)C)Cc2ccc3c(c2)OCO3)cc1`, the “activity, negative = inhibition” value is 11.2% [at 102 µM]. Consider `CCc1nc2cccnc2n1-c1ccc(C(=O)O)cc1`, for which the Potency was 35.5 µM (active).

Turning to `CNC(=S)NNC(=O)c1oc2nc(-c3ccccc3)cc(-c3ccco3)c2c1N`, the Potency was 10 µM (active). Consider `O=C(CCN1C(=O)C2C3C=CC(C3)C2C1=O)Nc1ccccc1F` (configuration not stated), for which the activity, negative = inhibition was -6.32% [at 102 µM]. Still for that read-out and setting: next, `Cc1cccc(NC(=O)Cn2nc(-c3ccc(Cl)cc3)c3ccccc3c2=O)c1`: 27.7%. For the compound `COc1ccc(-c2nn(-c3ccccc3)cc2C(=O)Nc2nc(CC(C)=O)ns2)cc1`, the “activity, negative = inhibition” value is -1.95%. Consider `CN(C(=O)c1ccccn1)c1nnc(-c2ccccn2)s1`, for which the Potency is 70.8 µM (active).

Consider `CN1CCN(c2nc(Nc3ccc(O)cc3)nc3ccccc23)CC1`, for which the Potency was 25.1 µM (active). Regarding `Cc1ccc(N2C(=O)CC(Nc3cccc4ccccc34)C2=O)cc1` (configuration not stated), the Potency was 14.1 µM (active).

For the compound `COC(=O)c1ccccc1NC(=O)CSc1ccccn1`, the “activity, negative = inhibition” value is 2.13%. Consider `O=C1N/C(=C/c2cccn2-c2ccccc2)C(=O)N1c1cccc(Cl)c1`, for which the Potency was 1 µM (active). For `CCOc1cc(C2c3c(-c4ccc(Br)cc4)n[nH]c3C(=O)N2c2ccc(Cl)cc2)ccc1O` (configuration not stated), the “activity, negative = inhibition” value is -2.85%. Take `COc1ccc(CCNC(=S)N2CCN(S(=O)(=O)c3ccc(F)cc3)CC2)cc1`: the “activity, negative = inhibition” value was -16.1% [at 0.501 µM]. For `O=C(c1cc(-c2ccc(O)cc2)on1)N1CCOCC1`, the “activity, negative = inhibition” value is -6.36%. As for `CCOc1ccc(C(O)Cn2c(=N)n(CCN3CCCCC3)c3ccccc32)cc1` (configuration not stated), the Potency is 50.1 µM (active). As to `CCC(=O)N(Cc1cc2ccccc2[nH]c1=O)c1ccc(OC)cc1`, the “activity, negative = inhibition” value is 3.58% [at 102 µM]. `Cc1ccccc1-n1c(=O)c2ccccc2n(Cc2ccc(F)cc2)c1=O`: the “activity, negative = inhibition” value was 3.97%.
